The values below come from PubChem BioAssay (NCI).

SMILES strings stand for the structures. Several values for one entry are separate records, joined by “and”; a condition that tells them apart may be missing. Identical values can stand only once. About 83,000 compounds went through this panel and 20% of them were active in at least one assay; those are over-represented in the sample as a whole.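 How to read the values: 0–100, growth inhibition (40 = 60% inhibited); 0, no net growth; -100 to 0, cell death (-40 = 40% of starting cells died; -100 = all dead).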 Activity calls are given as the source filed them. Rule for the calls: active = growth percent below 10; inactive = the rest.

The assay relates to HCC-2998 colon. Put plainly: NCI-60 one-dose screen, 48 h (100 = growth as untreated, 0 = no growth, -100 = all killed). Conditions: 10 µM unless noted.
For the compound `NC1=CC(=O)c2cccnc2C1=O`, the growth is 59.9% (inactive).
For the compound `Cn1c(=O)c2c(nc(Nc3cc(=O)[nH]c(=O)[nH]3)n2Cc2ccccc2)n(C)c1=O`, the growth was 107% (inactive).
On to `O=C(c1ccc(Nc2nccc(NCCCNc3ccnc4cc(Cl)ccc34)n2)cc1)N1CCCCC1`, for which the growth is 26% (inactive).
In the case of `COc1c(NC=O)c2c(c([N+](=O)[O-])c1OC)C(=O)OC2`, the growth was 105% (inactive) and 89.9% (inactive).
On to `COc1ccc(Cl)cc1Nc1nc(C(F)(F)F)ccc1C(=O)N/N=C/c1ccc(N(C)C)cc1`, for which the growth is 68.3% (inactive).
With `CC1=C2[C@@H](CC1)[C@]1(C)O[C@@](C3CC3)(C[C@H]1OC(=O)CO)[C@H]2OC(=O)/C=C/c1ccccc1`, the growth is 88.4% (inactive).
Next, `CC/C=C\C/C=C\C[C@H](O)C/C=C1/C(=O)C=C[C@@H]1C/C=C\CCCC(=O)OC`: -83.9% (active); `Cc1[nH]c(C(=O)Nc2nc3ccc(NC(=O)CCN)cc3s2)c(Cl)c1Cl`: 96.4% (inactive); `COc1cc(Cl)cc(-c2nn(C(=O)NS(=O)(=O)c3ccc(Cl)cc3)cc2-c2ccncc2)c1`: 99.3% (inactive).
For `C[C@@H]1O[C@@H](O[C@H]2[C@@H](OC(=O)[C@]34CCC(C)(C)C[C@H]3C3=CC[C@@H]5[C@@]6(C)C[C@H](O)[C@H](O[C@@H]7O[C@H](CO)[C@@H](O)[C@H](O)[C@H]7O)[C@@](C)(CO)[C@@H]6CC[C@@]5(C)[C@]3(C)C[C@H]4O)OC[C@@H](O)[C@@H]2O)[C@H](O)[C@H](O[C@@H]2OC[C@@H](O)[C@H](O[C@@H]3OC[C@](O)(CO)[C@H]3O[C@@H]3OC[C@@H](O)[C@H](O)[C@H]3O)[C@H]2O)[C@H]1O[C@@H]1OC[C@](O)(CO)[C@H]1O`, the growth was -1.75% (active).
On to `Cc1c(O)c(O)cc2c3c(oc12)CC(c1ccc2c(c1)OCO2)CC3=O` (stereo unspecified), for which the growth is 101% (inactive).
Consider `COc1cc(F)c(/C=C/c2cc(/C=C/c3cc(OC)c(OC)cc3F)n(-c3cc(F)cc(F)c3)n2)cc1OC`, for which the growth was 85.5% (inactive).
Next, `CN1CCN(CCCN2c3ccccc3Sc3ccc(Cl)cc32)CC1`: 66.8% (inactive); `O=C(N=Nc1c(O)[nH]c2ccccc12)Nc1ccccc1Cl`: 78.2% (inactive).
Regarding `OCCN1CCN(CC/C=C2\c3ccccc3Sc3ccc(Cl)cc32)CC1`, the growth is -91.4% (active) and 12.7% (inactive).
Then `COc1nc2ccc(C)cc2cc1/C=[N+](\[O-])c1ccccc1`, with 98.2% (inactive); and `O=C(CCN1CCOCC1)Nc1cccc(-n2cc(-c3ccncc3)c(-c3ccc(Cl)c(O)c3)n2)c1`, with 66.9% (inactive); and `CN1CCN(c2ccc(Nc3ncc(C(N)=O)c(NCCCNC(=O)C4CCC4)n3)cc2)CC1`, with 85.6% (inactive).
As for `CN(C)c1ccc2nc3ccc(=O)cc-3sc2c1`, the growth was 18.1% (inactive) and 39.7% (inactive).
Then `CC(=O)N1N=C(c2ccc(Nc3nc(Nc4ccc(F)cc4)nc(Nc4ccc(F)cc4)n3)cc2)CC1c1ccccc1` (stereo unspecified), with 94.3% (inactive).
Regarding `C/C=C(\C)C(=O)N[C@H]1CC[C@]2(C)C3CC[C@@]4(C)C(CC[C@@H]4C(C)N(C)C)C3CCC2[C@H]1OC(C)=O` (stereo partly specified), the growth was -85.4% (active).
For the compound `Cc1ccc(-c2nc3nc(-c4ccc(Cl)cc4)nc(N4CCCNCC4)c3o2)cc1`, the growth was -78.8% (active).
As to `Nc1n[nH]c2cccc(C#Cc3cccc(NC(=O)c4ccc(N5CCOCC5)c(C(F)(F)F)c4)c3)c12`, the growth is 6.77% (active).
Consider `O=C1C(c2c[nH]c3ccccc23)=C(c2coc3cc(Br)ccc23)C(=O)N1O`, for which the growth was 100% (inactive).
As to `Cc1cc(N2CCCCC2)nc(NCc2cc(Nc3ccnc4cc(Cl)ccc34)ccc2F)n1`, the growth was -16% (active).
Take `CC1(C)C(N)=Nc2cc(OCCCN3Cc4ccc(OCCc5cn(CC(=O)N6CCC(CCN7CCCC7)CC6)nn5)cc4C3)c(OCC3CC3)cc21`: the growth is 122% (inactive).
Next, `CS(=O)(=O)Nc1cc(-c2ccc3ncnc(Nc4ccc(F)c(Cl)c4)c3c2)cnc1Cl`: 16.1% (inactive); `Cc1cnc(C(=O)NNc2nc3sc4c(c3c(=O)[nH]2)C(C)CCC4)cn1` (stereo unspecified): 11.1% (inactive).
As to `Cn1cc2c(=O)nc3c(-c4nc5ccccc5[nH]4)n[nH]n3c2n1`, the growth was 84.8% (inactive).
On to `Cc1ccc(-c2nc3nc(-c4ccc(F)cc4)nc(N4CCCNCC4)c3o2)cc1`, for which the growth was -89.3% (active).
With `COc1ccc2c(c1)c(-c1nc(-c3c[nH]c4c(Cl)nccc34)cs1)cn2C`, the growth was 74.6% (inactive).
